Laboratory results as given in PubChem BioAssay.
Calls of active or inactive are those of the source. Unless noted, the rule behind the calls is not given here.

Assays:
[1] = compounds binding Alexa647 anti-His antibody – biochemical, small-molecule microarray, 635 nm fluorescence, artefact control for SMM control protein annotation, primary screen (AID 1128); details: higher = more signal;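 note: score merges feature fluorescence with signal-to-noise for each printed compound spot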
[2] = system: Human papillomavirus type 1a E7 protein (residues 1-88); assay: HPV1a E7 small-molecule binders, primary screen, biochemical, small-molecule microarray, residues 1-88, 635 nm (AID 1129); details: small-molecule microarray binding, fluorescence 635 nm; higher = more signal
[3] = biological target: Focal adhesion kinase 1 (Homo sapiens) (UniProt Q05397); assay: PTK2 protein binding on printed compound slides – biochemical, small-molecule microarray, 635/667 nm fluorescence, BSA, DTT, primary screen (AID 1130); details: 635 nm fluorescence, higher = more signal;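 note: composite of spot emission at 667 nm and signal to noise over triplicate slides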
[4] = system: Fibrinogen (Alexa647-labelled); assay: Alexa647-fibrinogen binding to printed small molecules – biochemical, small-molecule microarray, 635/667 nm fluorescence, artefact control for SMM control-protein annotation, profiling panel (AID 1131); details: fibrinogen-A647 binding fluorescence, higher = more signal;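 note: z-score merges 667 nm fluorescence with per-spot signal-to-noise over triplicate slides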
[5] = biological target: Follistatin (Homo sapiens) (UniProt P19883); assay: FST protein binding to printed compounds – biochemical, small-molecule microarray, 635/667 nm fluorescence, primary screen (AID 1132); details: 635 nm fluorescence, higher = more signal
[6] = biological target: Fibroblast growth factor 2 (Homo sapiens) (UniProt P09038); assay: basic fibroblast growth factor binding to printed compounds – biochemical, small-molecule microarray, 635/667 nm fluorescence, primary screen (AID 1133); details: FGF2, fluorescence 635/667, higher = more signal
[7] = JC-1 mitochondrial potential readout, lung cancer cells – cell-based, A549, JC-1 fluorescence, basal, 24 h, 100 nL, profiling panel (AID 1138); details: higher = more signal;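 note: A549 lung adenocarcinoma cells under basal conditions with no added stimulus; test concentration not given here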
Lefty1 = Lefty1 protein binding to printed compounds – biochemical, small-molecule microarray, 635/667 nm fluorescence, primary screen (AID 1139); details: fluorescence 635/667, higher = more signal
[8] = system: wheat germ agglutinin (Triticum aestivum), Alexa647-labelled; assay: Alexa647-WGA lectin binding to printed small molecules – biochemical, small-molecule microarray, 635/667 nm fluorescence, artefact control for SMM control-protein annotation, profiling panel (AID 1140); details: WGA-A647 binding, 635 nm fluorescence, higher = more signal;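 note: score merges 667 nm feature emission with signal to noise over triplicate slides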
[9] = biological target: Luciferin 4-monooxygenase (Photinus pyralis) (UniProt P08659); assay: inhibition of purified Photinus pyralis luciferase – biochemical, luminescence, purified enzyme, 2006 set, primary screen (AID 1141); details: purified firefly luciferase, SteadyGlo luminescence, 30 min; higher = more signal, called active from +8 up or from −8 down;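 note: cell-free assay with purified firefly luciferase at 100 ng per well in PBS; test concentration not given here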
[10] = system: Wnt5a (protein binding on small-molecule microarray); assay: small molecules binding Wnt5a protein – biophysical, small-molecule microarray, 635/667 nm fluorescence, primary screen (AID 1142); details: 635 nm fluorescence, higher = more signal;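 note: fluorescence read at 667 nm with signal to noise per printed feature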
[11] = ATP-based viability of Huh7 replicon cells – cell-based, CellTiter-Glo luminescence, basal, 48 h, cytotoxicity control for HCV replication inhibitor project, primary screen (AID 1143); details: higher = more signal, called active from +8 up or from −8 down;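 note: Huh7 hepatoma cells carrying a hepatitis C replication reporter with no stimulus; test concentration not given here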
[12] = Pseudomonas biofilm growth suppression – PAO1 strain, BacTiter-Glo luminescence, LB-PBS, primary screen (AID 1144); details: P. aeruginosa PAO1 biofilm, 12 h, higher = more signal
[13] = basal CRE-LacZ reporter activity in PC12 – cell-based, unstimulated, primary screen (AID 1145); details: no forskolin, luminescence, 4.5 h, higher = more signal, called active from +8 up or from −8 down
[14] = forskolin-driven CRE-LacZ activity in PC12 – cell-based, CRE-LacZ reporter, forskolin-stimulated, primary screen (AID 1146); details: luminescence, 4.5 h, higher = more signal, called active from +8 up or from −8 down;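 note: PC12 cells with 6xCRE LacZ reporter stimulated by forskolin 10 µM; beta-galactosidase reporter signal reflecting CREB driven transcription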
[15] = biological target: Streptavidin (Streptomyces avidinii) (UniProt P22629); assay: compounds binding control protein streptavidin – biophysical, small-molecule microarray, 635/667 nm fluorescence, artefact control for SMM compound annotation, primary screen (AID 1147); details: higher = more signal;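 note: signal reflects streptavidin binding to arrayed compounds as a control protein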
[16] = probe aInhba binding on compound microarray – biochemical, small-molecule microarray, 635/667 nm fluorescence, primary screen (AID 1148); details: higher = more signal;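 note: score merges 667nm spot fluorescence with signal-to-noise for antibody binding to printed compounds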
Torsin-1A (Homo sapiens) [17] = biological target: Torsin-1A (Homo sapiens) (UniProt O14656); assay: TOR1A wild-type binding on microarray – cell lysate, small-molecule microarray, lysate, 635/667 nm, primary screen (AID 1149); details: COS7 hTOR1A-WT lysate, 635 nm fluorescence, higher = more signal
Torsin-1A (Homo sapiens) [18] = biological target: Torsin-1A (Homo sapiens) (UniProt O14656); assay: torsin A mutant lysate binding on microarrays – cell lysate, small-molecule microarray, COS7 lysate, 635/667 nm fluorescence, primary screen (AID 1150); details: COS7 hTOR1A mutant lysate, 635 nm fluorescence, higher = more signal;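 note: score pools 667 nm emission and signal to noise measuring lysate protein binding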
[19] = system: Sonic hedgehog protein (Shh); assay: Sonic hedgehog microarray binding compounds – biochemical, small-molecule microarray, 635/667 nm fluorescence, primary screen (AID 1151); details: 635 nm fluorescence, higher = more signal;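 note: Shh protein binding to compounds spotted on small-molecule microarray slides; score combines spot fluorescence intensity with signal-to-noise across triplicate slides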

Follistatin (Homo sapiens), sequence (P19883 whole entry, looked up): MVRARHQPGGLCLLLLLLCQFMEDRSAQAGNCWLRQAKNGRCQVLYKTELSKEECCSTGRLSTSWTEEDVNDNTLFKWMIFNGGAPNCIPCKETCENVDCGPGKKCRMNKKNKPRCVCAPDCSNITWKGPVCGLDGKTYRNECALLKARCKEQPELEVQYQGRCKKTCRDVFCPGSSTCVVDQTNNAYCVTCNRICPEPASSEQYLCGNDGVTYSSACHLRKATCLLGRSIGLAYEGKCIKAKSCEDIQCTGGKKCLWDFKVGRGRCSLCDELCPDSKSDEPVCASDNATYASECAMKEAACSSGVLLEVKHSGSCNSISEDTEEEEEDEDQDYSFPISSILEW
Fibroblast growth factor 2 (Homo sapiens), sequence (P09038 whole entry, looked up): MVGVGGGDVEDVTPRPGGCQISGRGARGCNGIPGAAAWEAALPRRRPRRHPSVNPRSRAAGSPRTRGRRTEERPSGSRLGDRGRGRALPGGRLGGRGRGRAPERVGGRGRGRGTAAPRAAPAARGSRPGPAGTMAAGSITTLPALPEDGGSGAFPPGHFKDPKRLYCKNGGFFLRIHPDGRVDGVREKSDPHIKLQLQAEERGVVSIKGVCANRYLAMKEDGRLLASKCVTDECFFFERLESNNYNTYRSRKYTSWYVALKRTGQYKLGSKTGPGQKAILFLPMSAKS
Streptavidin (Streptomyces avidinii), sequence (P22629 whole entry, looked up): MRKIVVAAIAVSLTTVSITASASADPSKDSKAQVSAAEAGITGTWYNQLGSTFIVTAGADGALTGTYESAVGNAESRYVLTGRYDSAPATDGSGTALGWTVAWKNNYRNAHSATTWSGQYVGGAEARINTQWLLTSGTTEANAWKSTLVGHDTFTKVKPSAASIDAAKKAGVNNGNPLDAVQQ
Torsin-1A (Homo sapiens), sequence (O14656 whole entry, looked up): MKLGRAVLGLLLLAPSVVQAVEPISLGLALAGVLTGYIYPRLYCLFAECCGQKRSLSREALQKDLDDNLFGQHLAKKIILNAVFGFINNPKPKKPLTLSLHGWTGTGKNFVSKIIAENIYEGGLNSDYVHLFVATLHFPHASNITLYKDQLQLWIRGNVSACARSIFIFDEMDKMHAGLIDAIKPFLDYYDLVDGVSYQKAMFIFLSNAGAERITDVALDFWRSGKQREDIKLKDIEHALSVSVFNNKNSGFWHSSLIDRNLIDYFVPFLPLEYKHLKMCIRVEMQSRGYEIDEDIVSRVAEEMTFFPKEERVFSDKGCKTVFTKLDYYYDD
Focal adhesion kinase 1 (Homo sapiens), sequence (Q05397 whole entry, looked up): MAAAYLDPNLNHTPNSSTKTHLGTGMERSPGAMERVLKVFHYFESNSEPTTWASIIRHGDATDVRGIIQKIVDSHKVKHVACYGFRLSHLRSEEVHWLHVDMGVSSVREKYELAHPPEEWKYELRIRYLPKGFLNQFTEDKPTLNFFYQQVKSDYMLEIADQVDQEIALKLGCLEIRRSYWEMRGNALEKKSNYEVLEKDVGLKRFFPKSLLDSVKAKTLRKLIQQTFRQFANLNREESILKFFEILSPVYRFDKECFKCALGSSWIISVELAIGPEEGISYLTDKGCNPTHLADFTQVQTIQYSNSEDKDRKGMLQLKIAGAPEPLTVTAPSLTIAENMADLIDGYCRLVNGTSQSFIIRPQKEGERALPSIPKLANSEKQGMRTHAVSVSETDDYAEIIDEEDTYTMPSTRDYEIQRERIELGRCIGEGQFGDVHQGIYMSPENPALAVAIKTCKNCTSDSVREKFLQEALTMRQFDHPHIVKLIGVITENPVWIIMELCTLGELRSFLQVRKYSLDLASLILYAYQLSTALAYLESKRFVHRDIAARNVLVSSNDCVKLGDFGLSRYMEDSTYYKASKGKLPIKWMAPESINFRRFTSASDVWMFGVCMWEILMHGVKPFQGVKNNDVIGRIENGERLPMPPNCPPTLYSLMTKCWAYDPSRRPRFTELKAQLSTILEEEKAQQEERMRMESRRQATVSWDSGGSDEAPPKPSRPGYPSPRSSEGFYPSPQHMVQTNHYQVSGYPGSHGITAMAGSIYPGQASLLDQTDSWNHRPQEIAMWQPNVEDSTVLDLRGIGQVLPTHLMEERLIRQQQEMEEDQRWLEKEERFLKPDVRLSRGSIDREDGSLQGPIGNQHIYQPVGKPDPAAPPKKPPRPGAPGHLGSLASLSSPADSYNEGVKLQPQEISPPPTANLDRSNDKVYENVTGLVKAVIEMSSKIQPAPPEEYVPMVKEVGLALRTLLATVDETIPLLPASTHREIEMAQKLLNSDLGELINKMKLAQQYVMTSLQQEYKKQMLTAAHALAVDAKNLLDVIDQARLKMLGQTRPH
Luciferin 4-monooxygenase (Photinus pyralis), sequence (P08659 whole entry, looked up): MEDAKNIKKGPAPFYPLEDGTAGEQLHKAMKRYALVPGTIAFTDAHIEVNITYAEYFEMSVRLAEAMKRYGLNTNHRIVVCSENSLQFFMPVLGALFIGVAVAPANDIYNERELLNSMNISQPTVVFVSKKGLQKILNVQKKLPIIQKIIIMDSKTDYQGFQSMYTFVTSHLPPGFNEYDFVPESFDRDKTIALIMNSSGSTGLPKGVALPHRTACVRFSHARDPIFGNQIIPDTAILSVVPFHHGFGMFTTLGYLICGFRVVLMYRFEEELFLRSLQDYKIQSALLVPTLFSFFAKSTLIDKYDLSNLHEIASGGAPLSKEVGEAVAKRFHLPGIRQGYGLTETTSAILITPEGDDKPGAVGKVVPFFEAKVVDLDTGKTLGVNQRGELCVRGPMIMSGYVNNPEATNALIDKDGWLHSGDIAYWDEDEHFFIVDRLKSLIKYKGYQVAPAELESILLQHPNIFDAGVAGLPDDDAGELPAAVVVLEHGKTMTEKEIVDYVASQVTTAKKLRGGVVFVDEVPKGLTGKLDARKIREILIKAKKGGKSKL

Row | SMILES | composite z-score [1] | composite z-score [2] | composite z-score [3] | composite z-score [4] | composite z-score [5] | composite z-score [6] | z-score [7] | composite z-score (Lefty1) | composite z-score [8] | z-score [9] | composite z-score [10] | z-score [11] | z-score [12] | z-score [13] | z-score [14] | composite z-score [15] | composite z-score [16] | composite z-score (Torsin-1A (Homo sapiens) [17]) | composite z-score (Torsin-1A (Homo sapiens) [18]) | composite z-score [19]
1 | COC(=O)c1c(CC[C@@H](CO)NC(=O)N[C@@H](Cc2ccccc2)Cn2cc(C3(O)CCCCC3)nn2)oc(C(C)=O)c1C(=O)OC | 1.37 | 0.868 | 0.0673 | 0.307 | 0.691 | 0.957 | -0.941 | 1.31 | -0.267 | 0.896 (inactive) | 0.636 | -5.52 (inactive) | -1.73 (inactive) | 0.512 (inactive) | -1.36 (inactive) | 1.16 | -0.0178 | 0.69 | 0.405 | 1.7
2 | COC(=O)[C@@]1(Cc2ccccc2)[C@H]2c3cc(C(=O)N(C)C)n(Cc4c(-c5ccccc5)noc4C)c3C[C@H]2CN1C(=O)c1ccccc1 | 2.29 | 1.22 | 1.21 | 0.968 | 0.212 | -0.533 | 0.582 | -0.579 | 1.17 | 1.49 (inactive) | 0.235 | -2.2 (inactive) | -0.0247 (inactive) | 0.201 (inactive) | -0.732 (inactive) | 1.47 | 0.308 | 0.301 | 0.584 | -0.141
3 | COCCOC(=O)N1C(=O)[C@@]2(c3cc(C#CCCO)ccc31)[C@H](C(=O)NC[C@H](O)c1ccccc1)[C@H]1C(=O)O[C@H](c3ccccc3)[C@H](c3ccccc3)N1[C@@H]2c1ccc(O)cc1 | 1.69 | 0.789 | 0.148 | -0.134 | 1.09 | 0.837 | -0.319 | 0.429 | 0.363 | 0.788 (inactive) | 0.0418 | -0.612 (inactive) | -1.16 (inactive) | -1.29 (inactive) | -0.201 (inactive) | 0.276 | -0.0136 | 0.581 | 1.12 | 1.79
4 | COc1ccc([Si](C)(C)[C@H]2[C@H](CCn3cc(CCO)nn3)O[C@@]3(C(=O)N(Cc4ccc(N5CCOC5=O)cc4)c4ccccc43)[C@@H]2C)cc1 | 1.88 | 1.16 | 0.105 | 0.505 | 0.308 | 0.308 | 1.26 | 0.419 | 0.829 | -0.648 (inactive) | -0.0483 | -4.12 (inactive) | 9e-05 (inactive) | 0.469 (inactive) | -2.21 (inactive) | -0.0903 | -0.0044 | 0.676 | 0.806 | 1.59
5 | CC(=O)NCCCC[C@@H]1NC(=O)[C@@H]2C[C@H](C(=O)NCCCCN(C)C)[C@H](c3ccc(O)cc3)N2C1=O | 0.231 | -0.529 | -0.2 | -2.52 | 0.296 | 1.14 | 0.485 | -0.0932 | 0.225 | 0.869 (inactive) | -0.465 | 0.0068 (inactive) | -1.02 (inactive) | -0.809 (inactive) | -0.174 (inactive) | -0.506 | -0.23 | -0.893 | -0.88 | 0.54
6 | N#Cc1ccc(NN2C(C(O)c3cccs3)C=CC3C(=O)N(c4ccccc4)C(=O)C32)cc1 (stereo not given) | -0.272 | 0.685 | 0.421 | 0.71 | 0.556 | -0.216 | 0.989 | -0.257 | 0.578 | -0.589 (inactive) | 0.128 | -0.0331 (inactive) | -1.34 (inactive) | -0.329 (inactive) | -0.224 (inactive) | 0.943 | 0.109 | 0.733 | 0.812 | -0.318
7 | COc1ccc(C#Cc2ccc3c(c2)[C@]2(C(=O)N3)[C@H](C(=O)NC[C@H](O)c3ccccc3)[C@H]3C(=O)O[C@H](c4ccccc4)[C@H](c4ccccc4)N3[C@@H]2c2ccc(OCCO)cc2)cc1 | 0.408 | 0.991 | 0.303 | 0.964 | 1.36 | 1.19 | -1.96 | 1.22 | 1.13 | -1.58 (inactive) | 0.628 | -2.89 (inactive) | -0.563 (inactive) | 0.478 (inactive) | -0.447 (inactive) | 0.59 | -0.0173 | 0.369 | 0.869 | 1.96
8 | [N-]=[N+]=NCc1ccccc1C[C@@]1(C(=O)NCC(O)CO)N=C(c2ccc(OCCCO)cc2)O[C@@H]1c1ccccc1CN=[N+]=[N-] (stereo not given in full) | -0.0645 | 1.23 | 0.919 | 0.971 | 1.28 | 1.6 | 0.16 | -0.83 | 0.91 | 0.782 (inactive) | 0.604 | -1.84 (inactive) | -0.376 (inactive) | -0.435 (inactive) | -0.554 (inactive) | 1.43 | 0.533 | 0.441 | 1.39 | -0.393
9 | COc1ccc(CCNC(=O)[C@@]2(c3ccc([N+](=O)[O-])cc3)CC(=O)N(CC34CC5CC(CC(C5)C3)C4)[C@@H]2c2ccc(CO)cc2)cc1 | 1.59 | 1.17 | 0.397 | 0.347 | 1.41 | 1.21 | -0.483 | 0.981 | -0.037 | 0.41 (inactive) | 0.145 | -5.75 (inactive) | -1.36 (inactive) | -0.062 (inactive) | 0.164 (inactive) | 0.531 | 0.327 | 0.246 | 0.388 | 0.948
10 | COC(=O)[C@@]1(Cc2ccccc2)[C@H]2c3cc(C(=O)N(C)C)n(Cc4cc(C)n(C)n4)c3C[C@H]2CN1C(=O)c1ccccc1 | 1.95 | 1.13 | 0.57 | -0.103 | 0.229 | -0.768 | -0.127 | -0.169 | 0.889 | 0.887 (inactive) | 0.0704 | -1.31 (inactive) | 0.381 (inactive) | 2.3 (inactive) | 1.92 (inactive) | 1.63 | 0.606 | 1.31 | 1.99 | 0.278
